# Measurements as given in PubChem BioAssay (NCATS).
# Values joined by “and” are separate entries in the source; they are usually repeats but may differ in a detail not shown here. Identical values can stand only once. Records with an inconclusive call do not appear. Where a call stands in place of a potency, no number is given. Values without a mark were called inactive. Active and inactive are the calls of the source. The call rests on the fitted dose curve; in most records, active means well fitted curve in the direction sought with a large enough effect; inconclusive means small, poorly fitted or top-dose-only effect, or another doubt; inactive means no such curve, though single readings can be large; an effect the other way counts as inactive or inconclusive.
# How the values were obtained:
# [1] = molecular target: Cellular tumor antigen p53 (Homo sapiens) (UniProt P04637); test: Primary qHTS for small molecule compounds that upregulate eGFP-tagged delta133p53alpha (in N-terminal) cells. (AID 2060322); conditions: NCI-H358 eGFP-delta133p53alpha fluorescence, 24 h; activation: active compounds read high; further: nearly all actives have a fitted effect of over 75% in size; further: potency means the concentration at half of the fitted maximal effect;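 on activation: cells pre-induced with doxycycline then dosed without doxycycline; series mostly up to about 56 µM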
# Procedure, shortened: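 NCI-H358 cells pre-induced 24 h with 10 ng/ml doxycycline for eGFP-delta133p53alpha, plated dox-free and exposed 24 h at 37C to titrated compounds. Fixed, Hoechst-stained; gated GFP peak intensity by laser scanning cytometry, normalized to DMSO (0%) and 57.5 uM 5-azacytidine (100%).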
# [2] = molecular target: Aldehyde dehydrogenase, mitochondrial (Homo sapiens) (UniProt P05091); test: qHTS for Inhibitors of the Aldehyde Dehydrogenase Family (ALDH2) Primary screen (AID 2061308); further: nearly all actives have a fitted effect of over 55% in size
# [3] = molecular target: Retinaldehyde dehydrogenase 3 (Homo sapiens) (UniProt P47895); test: qHTS for Inhibitors of the Aldehyde Dehydrogenase Family (ALDH1A3) Validation screen (AID 2061312); further: nearly all actives have a fitted effect of over 45% in size
# [4] = molecular target: Retinaldehyde dehydrogenase 3 (Homo sapiens) (UniProt P47895); test: qHTS for Inhibitors of the Aldehyde Dehydrogenase Family (ALDH1A3) Primary screen (AID 2061315)
# Cellular tumor antigen p53 (Homo sapiens), sequence (P04637 whole entry, looked up): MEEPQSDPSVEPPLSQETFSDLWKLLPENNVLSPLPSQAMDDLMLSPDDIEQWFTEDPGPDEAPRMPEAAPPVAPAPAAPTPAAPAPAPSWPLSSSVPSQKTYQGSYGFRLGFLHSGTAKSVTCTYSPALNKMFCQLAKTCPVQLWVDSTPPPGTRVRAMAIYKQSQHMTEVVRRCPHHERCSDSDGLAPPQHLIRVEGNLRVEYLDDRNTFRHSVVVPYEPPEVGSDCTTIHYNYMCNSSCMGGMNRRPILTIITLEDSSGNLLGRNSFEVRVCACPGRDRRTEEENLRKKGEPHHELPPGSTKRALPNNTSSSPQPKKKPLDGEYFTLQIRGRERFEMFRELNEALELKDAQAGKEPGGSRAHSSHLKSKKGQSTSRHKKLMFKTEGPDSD
SMILES,activation [1],Potency [2],Potency [3],Potency [4],"activity change, negative = inhibition [2]","activity change, negative = inhibition [4]",Potency [1]
Cc1ccccc1CN1CCC(N2CCC(n3c(=O)[nH]c4ccccc43)CC2)CC1,-15.8%,inactive,inactive,inactive,,,
CCCCCCn1c(=O)c(C(=O)Nc2ccc(C(=O)OCCC)cc2)c(O)c2ccccc21,4.3%,,inactive,,11.3% [at 11.2 µM],11.2% [at 11.2 µM],
CC[C@H](O)[C@@H](C)[C@H]1O[C@@H]1C[C@H](C)/C=C/C=C(\C)[C@H]1OC(=O)C[C@H](O)CC[C@@](C)(O)[C@@H](OC(C)=O)/C=C/[C@@H]1C,,inactive,inactive,inactive,,,67.5 nM (active)
CN(C(=O)Cc1ccccc1)C(CN1CCCC1)c1ccccc1 (configuration not stated),-0.477%,inactive,inactive,inactive,,,
NC(=O)c1ncn2c1CN=C(c1ccccc1Br)c1cc(F)ccc1-2,-14.3%,inactive,inactive,inactive,,,
CN1C(=O)CN=C(c2ccccc2Cl)c2cc(Cl)ccc21,-10%,inactive,inactive,inactive,,,
CCOC(=O)c1ccc(-c2ccc(OC(=O)N(C)Cc3cccc(-c4ccncc4)c3)cc2)cc1,-12.9%,inactive,inactive,inactive,,,
N#Cc1cn([C@@H]2O[C@H](CO)[C@H](O)[C@@H]2O)c2ncnc(N)c12,,inactive,inactive,inactive,,,75.7 nM (active)
Cc1cccc(NC(=O)N[C@@H]2N=C(c3ccccc3)c3ccccc3N(C)C2=O)c1,-11%,inactive,inactive,inactive,,,
Cc1ccc(-n2nccn2)c(C(=O)N2CCN(c3nc4cc(Cl)ccc4o3)CCC2C)c1 (configuration not stated),-12.4%,inactive,inactive,inactive,,,
Cc1c(Cl)c(OCC(=O)N2CCN(C)CC2)nc2sc(C(=O)NC3CC3)c(N)c12,5.25%,inactive,inactive,inactive,,,
C[C@H](NC(=O)Cc1cc(F)cc(F)c1)C(=O)N[C@@H]1N=C(c2ccccc2)c2ccccc2N(C)C1=O,21%,inactive,inactive,inactive,,,
CC(C)N(CCNC(=O)CN1CCCC1=O)C(C)C,-9.94% and -3.34%,inactive,inactive,inactive,,,
COc1cccc(NCC(F)Cn2c3ccc(Br)cc3c3cc(Br)ccc32)c1 (configuration not stated),8.11%,inactive,inactive,inactive,,,
C[C@H]1CN(CC[C@H](O)C2CCCCC2)CC[C@@]1(C)c1cccc(O)c1,-6.21%,inactive,inactive,inactive,,,
Cc1ccc2c(c1)[C@H]1CN(C)CC[C@H]1N2C(=O)CSc1nnnn1-c1ccc(Cl)cc1,-6.68%,inactive,inactive,inactive,,,
CN1C(=O)[C@@H](Cc2c[nH]c3ccccc23)N=C(c2ccccc2F)c2ccccc21,15.8%,inactive,inactive,inactive,,,
CC1(C)C(=O)N(c2ccc(C#N)c(C(F)(F)F)c2)C(=S)N1c1ccc(C(N)=O)c(F)c1,1.43%,inactive,inactive,inactive,,,
CC(=O)NCCCOc1ccc(C(=O)N2CCC(N3C(=O)CCc4ccccc43)CC2)cc1,-10.5%,inactive,inactive,inactive,,,
CCCCN1[C@@H]2CC[C@H]1CC(OC(c1ccc(F)cc1)c1ccc(F)cc1)C2 (some centres not stated),2.39%,inactive,inactive,inactive,,,
Cn1ncnc1COc1nn2c(-c3c(F)cccc3F)nnc2cc1C1CCC1,-7.16%,inactive,inactive,inactive,,,
C1=C2CCCN[C@H]2[C@@H]2C[C@H]1[C@H]1CCCCN1C2,-9.55%,inactive,inactive,inactive,,,
CCOC(=O)c1cncn1C(C)c1ccccc1 (configuration not stated),10% and 2.86%,inactive,inactive,inactive,,,
NCCCCCNC1(c2ccccc2)CCCCC1,-6.68%,inactive,inactive,inactive,,,
CC(C)[C@@H](CN1CC[C@@](C)(c2cccc(O)c2)[C@@H](C)C1)NC(=O)[C@H]1Cc2ccc(O)cc2CN1,29.1%,inactive,inactive,inactive,,,
CC(N)Cc1c[nH]c2ccccc12 (configuration not stated),12.4%,inactive,inactive,inactive,,,
O=C(NCCN1CCC2(CC1)C(=O)NCN2c1cccc(F)c1)c1ccc(F)c(F)c1,18.1%,inactive,inactive,inactive,,,
CN(C(=O)C(c1ccccc1)c1ccccc1)[C@H](CN1CC[C@H](O)C1)c1ccccc1,14.8%,inactive,inactive,inactive,,,
